Source: PubChem BioAssay (NCATS)
Inconclusive results are not listed. Activity calls are given as the source filed them. Unless noted, calls follow the shape of the dose curve; as a rule, active = well fitted curve in the direction sought with a large enough effect; inconclusive = small, poorly fitted or top-dose-only effect, or another doubt; inactive = no such curve, though single readings can be large; an effect the other way counts as inactive or inconclusive.

Key:
[1] = AP1 Signaling Pathway (AID 357; active = well fitted curve in either direction with a large enough effect, not every such curve was filed as active; also: % is scaled to controls: 0 for no effect and ±100 for the full control effect); conditions: ME-180 AP-1-bla reporter, EGF-induced, beta-lactamase ratio, 5 h; at 17.2 µM (top of the series) unless noted
How it was run: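 Titration-series screen for positive or negative modulators of EC50 EGF-induced signaling in ME-180 cells carrying an AP-1-driven beta-lactamase reporter. After 5 hours at 37 degrees Celsius, CCF4 460nm/530nm emission ratio gave %Activity; AC50 values derived.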

[2] = NFAT Signaling Pathway (AID 444; active = well fitted curve in either direction with a large enough effect, not every such curve was filed as active;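 also: carbachol stimulus at about its EC50 of 1 µM final; % is scaled to controls: 0 for no effect and ±100 for the full control effect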); conditions: Jurkat NFAT-bla M1, carbachol, beta-lactamase ratio, 5 h; at 17.2 µM (top of the series) unless noted
How it was run: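 Jurkat cells carrying an NFAT-driven β-lactamase reporter and co-transfected muscarinic M1 receptor were treated with compound plus carbachol (1 uM final, an EC50 level) for 5 h at 37 °C. CCF4 loading followed for 1 h at RT; 460/530 nm ratio gave %activity.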

[3] = Stat Signaling Pathway (AID 446; active = well fitted curve in either direction with a large enough effect, not every such curve was filed as active;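 also: ME-180 cervical cancer cells given 40 pM IL-6 alongside compound; SIE-controlled beta-lactamase reporter measured as 460/530 nm FRET emission ratio; % is scaled to controls: 0 for no effect and ±100 for the full control effect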)
How it was run: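 Reporter line: ME-180 cervical carcinoma, SIE-beta-lactamase. Treatment: compound with 40 pM IL-6, 5 hrs, 37 C, in low-serum OPTI-MEM with 10 mM HEPES pH 7.3. Detection: 460/530 nm fluorescence.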

[4] = molecular target: Glucocorticoid receptor (Homo sapiens) (UniProt P04150); assay: GR-GFP Redistribution (AID 450;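 active = compounds whose dose series gives a full or clear partial fitted curve of increased nuclear translocation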; also: potency is read from the fitted curve at half-maximal effect); conditions: U2OS GR-GFP nuclear translocation, laser cytometry, 2 h
Glucocorticoid receptor (Homo sapiens), sequence (P04150 whole entry, looked up, the tested form may be a part): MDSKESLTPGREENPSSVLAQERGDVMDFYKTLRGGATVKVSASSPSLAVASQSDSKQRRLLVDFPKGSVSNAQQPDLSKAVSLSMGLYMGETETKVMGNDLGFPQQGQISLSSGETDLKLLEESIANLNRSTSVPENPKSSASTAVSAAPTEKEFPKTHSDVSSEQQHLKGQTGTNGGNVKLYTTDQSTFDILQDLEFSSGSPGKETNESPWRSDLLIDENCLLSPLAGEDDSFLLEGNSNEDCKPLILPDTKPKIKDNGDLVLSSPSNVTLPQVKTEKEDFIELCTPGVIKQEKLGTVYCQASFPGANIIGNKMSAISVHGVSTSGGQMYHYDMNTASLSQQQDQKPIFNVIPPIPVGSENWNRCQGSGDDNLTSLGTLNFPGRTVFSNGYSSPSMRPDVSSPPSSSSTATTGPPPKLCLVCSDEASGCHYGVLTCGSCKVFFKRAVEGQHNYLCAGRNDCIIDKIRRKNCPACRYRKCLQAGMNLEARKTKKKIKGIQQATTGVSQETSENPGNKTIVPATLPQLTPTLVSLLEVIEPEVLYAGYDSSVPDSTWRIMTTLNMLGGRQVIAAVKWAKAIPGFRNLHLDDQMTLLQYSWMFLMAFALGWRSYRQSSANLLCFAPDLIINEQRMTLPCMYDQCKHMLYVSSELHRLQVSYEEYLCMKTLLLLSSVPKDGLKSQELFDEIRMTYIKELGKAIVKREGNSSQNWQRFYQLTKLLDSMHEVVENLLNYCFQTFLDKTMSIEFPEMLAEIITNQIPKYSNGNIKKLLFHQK

[5] = molecular target: Glucocorticoid receptor (Homo sapiens) (UniProt P04150); assay: GR-EFC Redistribution (AID 451; calls by dose curve; also: potency is read from the fitted curve at half-maximal effect); conditions: CHO-K1 GR-EFC translocation, beta-gal luminescence, 2 h
How it was run: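 CHO-K1 cells stably expressing nuclear-localized β-gal enzyme acceptor and GR fused C-terminally to the enzyme donor fragment; ligand-driven nuclear translocation restores β-gal by complementation. Compounds titrated up to 46 uM final, 2 h at 37 °C; luminescence read.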

[6] = molecular target: Mitogen-activated protein kinase 10 (Mus musculus) (UniProt Q61831); assay: JNK3 AlphaScreen Assay (AID 530; active = well fitted curve in either direction with a large enough effect, not every such curve was filed as active;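 also: kinase came from lysate of stimulated human HepG2 cells; signal reports phosphorylation of biotinylated GST-cJun 1-79 at Ser73 with 10 µM ATP; % is scaled to controls: 0 for no effect and ±100 for the full control effect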)
How it was run: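 JNK3 came from HepG2 lysates pre-activated with IL-1beta and TNF-alpha and phosphorylated biotinylated GST-cJun (1-79) at 10 uM ATP, pH 7.6, room temperature. Compounds were titrated. AlphaScreen signal used anti-phospho-cJun (Ser73) antibody.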

[7] = molecular target: 3',5'-cyclic-AMP phosphodiesterase 4B (Homo sapiens) (UniProt Q07343); assay: qHTS Assay for Inhibitors of PDE-IV (AID 607; active = well fitted activation curve with a large enough effect in the main read-out, with a control signal flat, not every such curve was filed as active; also: % of control where 0% means no effect)
3',5'-cyclic-AMP phosphodiesterase 4B (Homo sapiens), sequence (Q07343 whole entry, looked up): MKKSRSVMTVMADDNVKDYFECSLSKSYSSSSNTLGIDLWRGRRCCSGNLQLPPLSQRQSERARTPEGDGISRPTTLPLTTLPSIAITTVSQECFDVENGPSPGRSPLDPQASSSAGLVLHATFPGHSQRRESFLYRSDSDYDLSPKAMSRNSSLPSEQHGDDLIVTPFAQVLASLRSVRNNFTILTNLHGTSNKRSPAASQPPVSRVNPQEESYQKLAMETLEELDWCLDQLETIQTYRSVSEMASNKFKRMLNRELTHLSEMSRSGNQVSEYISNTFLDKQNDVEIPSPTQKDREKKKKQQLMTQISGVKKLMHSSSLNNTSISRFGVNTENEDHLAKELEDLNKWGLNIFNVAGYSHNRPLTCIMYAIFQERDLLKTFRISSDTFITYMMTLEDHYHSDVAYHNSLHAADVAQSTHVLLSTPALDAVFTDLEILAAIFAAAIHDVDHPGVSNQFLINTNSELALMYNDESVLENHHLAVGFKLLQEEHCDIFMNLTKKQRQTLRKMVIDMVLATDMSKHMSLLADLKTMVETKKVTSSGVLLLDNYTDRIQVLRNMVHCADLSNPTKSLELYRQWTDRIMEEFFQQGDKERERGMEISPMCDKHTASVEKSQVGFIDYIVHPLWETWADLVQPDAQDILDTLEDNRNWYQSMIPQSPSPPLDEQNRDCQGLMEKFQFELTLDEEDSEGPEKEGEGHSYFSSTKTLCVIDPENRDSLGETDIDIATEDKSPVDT
How it was run: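 Cell-based read-out of cAMP via a modified cyclic nucleotide-gated channel and membrane potential dye (535/590 nm) in HEK293 cells expressing PDE4 endogenously. Compounds tested up to 22.9 uM final; 100 uM RO 20-1724 reference.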

[8] = molecular target: ATP-dependent 6-phosphofructokinase (Trypanosoma brucei brucei) (UniProt O15648); assay: qHTS Assay to Find Inhibitors of T. brucei phosphofructokinase: hit validation (AID 492961)
ATP-dependent 6-phosphofructokinase (Trypanosoma brucei brucei), sequence (O15648 whole entry, looked up): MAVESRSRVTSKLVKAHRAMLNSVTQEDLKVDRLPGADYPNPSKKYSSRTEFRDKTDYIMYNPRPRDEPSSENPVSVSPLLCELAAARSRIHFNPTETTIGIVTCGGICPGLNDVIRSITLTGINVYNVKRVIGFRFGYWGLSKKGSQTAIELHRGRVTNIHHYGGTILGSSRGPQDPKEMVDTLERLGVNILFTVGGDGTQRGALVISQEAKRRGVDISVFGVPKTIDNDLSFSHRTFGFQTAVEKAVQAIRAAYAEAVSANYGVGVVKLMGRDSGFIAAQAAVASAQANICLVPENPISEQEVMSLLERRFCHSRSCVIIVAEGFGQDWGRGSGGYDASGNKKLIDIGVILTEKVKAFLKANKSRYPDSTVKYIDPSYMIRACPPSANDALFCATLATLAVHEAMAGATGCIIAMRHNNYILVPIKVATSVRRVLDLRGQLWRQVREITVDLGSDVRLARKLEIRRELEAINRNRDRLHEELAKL
How it was run: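 Reaction: 0.1 M triethanolamine pH 8.0, 5 mM MgCl2, F6P 0.5 mM, ATP 0.1 mM, PFK 1.25 nM, 45 min RT. Read-out: ADP-Glo luminescence. Analysis: concentration-response fits, classed by r2 and efficacy.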

[9] = molecular target: Ubiquitin carboxyl-terminal hydrolase 1 (Homo sapiens) (UniProt O94782); assay: Inhibitors of USP1/UAF1: Pilot qHTS (AID 504865);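 also: rhodamine fluorescence freed from ubiquitin-rhodamine substrate followed over time; top concentration of the series differs between compounds; % is scaled to controls: 0 for no effect and ±100 for the full control effect; nearly all actives have a fitted effect of over 35% in size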
Ubiquitin carboxyl-terminal hydrolase 1 (Homo sapiens), sequence (O94782 whole entry, looked up): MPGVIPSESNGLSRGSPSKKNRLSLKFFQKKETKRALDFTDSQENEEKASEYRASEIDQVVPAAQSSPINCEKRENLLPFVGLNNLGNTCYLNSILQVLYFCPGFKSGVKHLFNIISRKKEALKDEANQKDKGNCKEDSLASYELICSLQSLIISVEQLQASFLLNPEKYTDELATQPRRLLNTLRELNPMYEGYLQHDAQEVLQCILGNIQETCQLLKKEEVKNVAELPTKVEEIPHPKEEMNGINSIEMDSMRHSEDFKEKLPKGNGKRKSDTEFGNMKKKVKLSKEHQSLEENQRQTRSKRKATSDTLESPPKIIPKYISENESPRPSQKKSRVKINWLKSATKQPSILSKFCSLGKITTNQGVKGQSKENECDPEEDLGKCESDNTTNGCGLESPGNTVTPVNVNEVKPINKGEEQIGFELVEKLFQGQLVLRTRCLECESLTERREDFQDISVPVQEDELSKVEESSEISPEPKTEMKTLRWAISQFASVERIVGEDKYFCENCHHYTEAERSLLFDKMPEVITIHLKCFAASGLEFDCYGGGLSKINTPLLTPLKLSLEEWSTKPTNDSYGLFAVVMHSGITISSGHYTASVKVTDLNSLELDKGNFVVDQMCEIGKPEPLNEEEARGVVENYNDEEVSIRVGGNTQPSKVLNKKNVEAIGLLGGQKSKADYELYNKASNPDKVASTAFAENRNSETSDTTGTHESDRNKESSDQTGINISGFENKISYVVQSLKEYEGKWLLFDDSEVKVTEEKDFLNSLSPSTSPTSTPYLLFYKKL
How it was run: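 Deubiquitinase activity followed as kinetic rhodamine fluorescence release from 150 nM Ub-Rho. 1 nM USP1/UAF1 with compound, after 15 min room-temperature preincubation, in HEPES pH 7.8 buffer containing TCEP, EDTA, BSA and Tween-20.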

[10] = molecular target: Luciferin 4-monooxygenase (Photinus pyralis) (UniProt P08659); assay: Biochemical firefly luciferase enzyme assay for NPC (AID 624030);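 also: purified P. pyralis luciferase at 10 nM with luciferin and ATP substrate; 0% = DMSO and -100% = full luciferase inhibition by PTC124 control; nearly all actives have a fitted effect of over 70% in size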
Luciferin 4-monooxygenase (Photinus pyralis), sequence (P08659 whole entry, looked up): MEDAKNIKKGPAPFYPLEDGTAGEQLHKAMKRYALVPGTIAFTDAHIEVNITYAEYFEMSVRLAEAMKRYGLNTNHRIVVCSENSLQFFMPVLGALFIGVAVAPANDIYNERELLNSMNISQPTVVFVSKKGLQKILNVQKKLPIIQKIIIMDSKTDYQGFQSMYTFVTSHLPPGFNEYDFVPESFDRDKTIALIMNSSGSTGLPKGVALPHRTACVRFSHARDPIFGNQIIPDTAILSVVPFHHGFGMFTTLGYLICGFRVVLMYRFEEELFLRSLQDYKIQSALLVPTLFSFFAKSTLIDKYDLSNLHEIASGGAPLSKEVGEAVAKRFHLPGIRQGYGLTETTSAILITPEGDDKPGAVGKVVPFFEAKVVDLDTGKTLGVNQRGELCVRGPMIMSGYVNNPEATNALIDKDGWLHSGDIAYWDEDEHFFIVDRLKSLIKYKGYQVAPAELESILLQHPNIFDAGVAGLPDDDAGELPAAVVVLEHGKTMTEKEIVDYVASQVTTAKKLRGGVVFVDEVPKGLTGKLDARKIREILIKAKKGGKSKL
How it was run: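 Counter-screen for direct inhibition of the luciferase enzyme by approved-drug library compounds, run at 10 nM enzyme in 50 mM Tris acetate (final). Luminescence was read within 5 min of enzyme-buffer addition and normalized to PTC124 versus DMSO (0%).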

[11] = S16 Schwann cell PMP22 intronic element firefly luciferase assay (AID 624032);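 also: plate controls were DMSO for no effect and PTC124 positive control mean for full effect; nearly all actives have a fitted effect of over 30% in size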
How it was run: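 Rat S16 Schwann cells stably carrying a PMP22 intronic element-driven Fluc reporter were seeded overnight, then exposed to compounds for 24 h at 37 °C. Luminescence was normalized to PTC124 (positive control) and DMSO (0% activity).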

[12] = S16 Schwann cell PMP22 intronic element beta-lactamase assay (AID 624044; calls by dose curve;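 also: 0% = DMSO and -100% = potassium clavulanate positive control; nearly all actives have a fitted effect of over 15% in size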); conditions: S16 rat Schwann cells, PMP22 element beta-lactamase FRET, 24 h; ratio activity, negative = inhibition: at 38.3 µM (top of the series)
How it was run: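 Rat S16 Schwann cells with beta-Lac driven by a PMP22 intronic element, compound-treated 24 h at 37 °C. LiveBLAzer FRET B/G read: 460 nm normalized to potassium clavulanate vs DMSO; 535 nm FRET as viability; concentration-effect curves classified.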

[13] = qHTS profiling for inhibitors of Plasmodium falciparum proliferation (AID 504749); also: nearly all actives have a fitted effect of over 60% in size; also: potency is read from the fitted curve at half-maximal effect;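 as to activity, negative = inhibition: 0% = DMSO vehicle and full inhibition = artemisinin control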; conditions: P. falciparum in erythrocytes, SYBR Green DNA, 72 h, at 12.8 µM (top of the series)
How it was run: (§1)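 P. falciparum-infected erythrocytes (0.3% parasitemia, 2.5% hematocrit final) were exposed to compounds for 72 h at 37 C in 5% CO2, then lysed with SYBR Green buffer overnight at room temperature; parasite DNA fluorescence was normalized to artemisinin and DMSO controls.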

3D7 = assay: as above; conditions: P. falciparum in erythrocytes, SYBR Green DNA, 72 h; series mostly up to 28.7 µM
How it was run: as §1

AA1029 = assay: as above; conditions: P. falciparum in erythrocytes, SYBR Green DNA, 72 h; series mostly up to 28.7 µM
How it was run: as §1

AS120 = assay: as above; conditions: P. falciparum in erythrocytes, SYBR Green DNA, 72 h; series mostly up to 28.7 µM
How it was run: as §1

ATS189 = assay: as above; conditions: P. falciparum in erythrocytes, SYBR Green DNA, 72 h; series mostly up to 28.7 µM
How it was run: as §1

C2A = assay: as above; conditions: P. falciparum in erythrocytes, SYBR Green DNA, 72 h; series mostly up to 28.7 µM
How it was run: as §1

CP185 = assay: as above; conditions: P. falciparum in erythrocytes, SYBR Green DNA, 72 h; series mostly up to 28.7 µM
How it was run: as §1

CP191 = assay: as above; conditions: P. falciparum in erythrocytes, SYBR Green DNA, 72 h; series mostly up to 28.7 µM
How it was run: as §1

CP194 = assay: as above; conditions: P. falciparum in erythrocytes, SYBR Green DNA, 72 h; series mostly up to 28.7 µM
How it was run: as §1

CP201 = assay: as above; conditions: P. falciparum in erythrocytes, SYBR Green DNA, 72 h; series mostly up to 28.7 µM
How it was run: as §1

CP203 = assay: as above; conditions: P. falciparum in erythrocytes, SYBR Green DNA, 72 h; series mostly up to 28.7 µM
How it was run: as §1

CP211 = assay: as above; conditions: P. falciparum in erythrocytes, SYBR Green DNA, 72 h; series mostly up to 28.7 µM
How it was run: as §1

CP215 = assay: as above; conditions: P. falciparum in erythrocytes, SYBR Green DNA, 72 h; series mostly up to 28.7 µM
How it was run: as §1

CP217 = assay: as above; conditions: P. falciparum in erythrocytes, SYBR Green DNA, 72 h; series mostly up to 28.7 µM
How it was run: as §1

CP238 = assay: as above; conditions: P. falciparum in erythrocytes, SYBR Green DNA, 72 h; series mostly up to 28.7 µM
How it was run: as §1

CP247 = assay: as above; conditions: P. falciparum in erythrocytes, SYBR Green DNA, 72 h; series mostly up to 28.7 µM
How it was run: as §1

CP250 = assay: as above; conditions: P. falciparum in erythrocytes, SYBR Green DNA, 72 h; series mostly up to 28.7 µM
How it was run: as §1

CP252 = assay: as above; conditions: P. falciparum in erythrocytes, SYBR Green DNA, 72 h; series mostly up to 28.7 µM
How it was run: as §1

CP256 = assay: as above; conditions: P. falciparum in erythrocytes, SYBR Green DNA, 72 h; series mostly up to 28.7 µM
How it was run: as §1

CP262 = assay: as above; conditions: P. falciparum in erythrocytes, SYBR Green DNA, 72 h; series mostly up to 28.7 µM
How it was run: as §1

CP265 = assay: as above; conditions: P. falciparum in erythrocytes, SYBR Green DNA, 72 h; series mostly up to 28.7 µM
How it was run: as §1

CP266 = assay: as above; conditions: P. falciparum in erythrocytes, SYBR Green DNA, 72 h; series mostly up to 28.7 µM
How it was run: as §1

CP268 = assay: as above; conditions: P. falciparum in erythrocytes, SYBR Green DNA, 72 h; series mostly up to 28.7 µM
How it was run: as §1

CP269 = assay: as above; conditions: P. falciparum in erythrocytes, SYBR Green DNA, 72 h; series mostly up to 28.7 µM
How it was run: as §1

CP297 = assay: as above; conditions: P. falciparum in erythrocytes, SYBR Green DNA, 72 h; series mostly up to 28.7 µM
How it was run: as §1

CP305 = assay: as above; conditions: P. falciparum in erythrocytes, SYBR Green DNA, 72 h; series mostly up to 28.7 µM
How it was run: as §1

CP315 = assay: as above; conditions: P. falciparum in erythrocytes, SYBR Green DNA, 72 h; series mostly up to 28.7 µM
How it was run: as §1

CP325 = assay: as above; conditions: P. falciparum in erythrocytes, SYBR Green DNA, 72 h; series mostly up to 28.7 µM
How it was run: as §1

CP329 = assay: as above; conditions: P. falciparum in erythrocytes, SYBR Green DNA, 72 h; series mostly up to 28.7 µM
How it was run: as §1

DIV17 = assay: as above; conditions: P. falciparum in erythrocytes, SYBR Green DNA, 72 h; series mostly up to 28.7 µM
How it was run: as §1

DIV30 = assay: as above; conditions: P. falciparum in erythrocytes, SYBR Green DNA, 72 h; series mostly up to 28.7 µM
How it was run: as §1

Dd2 = assay: as above; conditions: P. falciparum in erythrocytes, SYBR Green DNA, 72 h; series mostly up to 28.7 µM
How it was run: as §1

ECU = assay: as above; conditions: P. falciparum in erythrocytes, SYBR Green DNA, 72 h; series mostly up to 28.7 µM
How it was run: as §1

FAB9 = assay: as above; conditions: P. falciparum in erythrocytes, SYBR Green DNA, 72 h; series mostly up to 28.7 µM
How it was run: as §1

JCK = assay: as above; conditions: P. falciparum in erythrocytes, SYBR Green DNA, 72 h; series mostly up to 28.7 µM
How it was run: as §1

N140 = assay: as above; conditions: P. falciparum in erythrocytes, SYBR Green DNA, 72 h; series mostly up to 28.7 µM
How it was run: as §1

P94_40 = assay: as above; conditions: P. falciparum in erythrocytes, SYBR Green DNA, 72 h; series mostly up to 28.7 µM
How it was run: as §1

PC15 = assay: as above; conditions: P. falciparum in erythrocytes, SYBR Green DNA, 72 h; series mostly up to 28.7 µM
How it was run: as §1

PC26 = assay: as above; conditions: P. falciparum in erythrocytes, SYBR Green DNA, 72 h; series mostly up to 28.7 µM
How it was run: as §1

PC49 = assay: as above; conditions: P. falciparum in erythrocytes, SYBR Green DNA, 72 h; series mostly up to 28.7 µM
How it was run: as §1

SC27B = assay: as above; conditions: P. falciparum in erythrocytes, SYBR Green DNA, 72 h; series mostly up to 28.7 µM
How it was run: as §1

TAB113 = assay: as above; conditions: P. falciparum in erythrocytes, SYBR Green DNA, 72 h; series mostly up to 28.7 µM
How it was run: as §1

CN(C)[C@H]1C(=O)C(C(N)=O)=C(O)[C@]2(O)C(=O)C3=C(O)c4c(O)cccc4[C@@](C)(O)[C@H]3C[C@@H]12
inactive: activity change, negative = inhibition [1] 11.4% | activity change, negative = inhibition [2] -2.46% | outcome [3] | Potency [4] > 20.6 µM | Potency [5] > 20.6 µM | outcome [6] | outcome [7] | outcome [8] | Potency [9] | Potency [10] | Potency [11] | Potency [12] | activity, negative = inhibition ([13]; parasite line A) -27.8% | activity, negative = inhibition ([13]; parasite line B) -27.1% | Potency (3D7) | Potency (AA1029) | Potency (AS120) | Potency (ATS189) | Potency (C2A) | Potency (CP185) | Potency (CP191) | Potency (CP194) | Potency (CP201) | Potency (CP203) | Potency (CP211) | Potency (CP215) | Potency (CP217) | Potency (CP238) | Potency (CP247) | Potency (CP250) | Potency (CP252) | Potency (CP256) | Potency (CP262) | Potency (CP265) | Potency (CP266) | Potency (CP268) | Potency (CP269) | Potency (CP297) | Potency (CP305) | Potency (CP315) | Potency (CP325) | Potency (CP329) | Potency (DIV17) | Potency (DIV30) | Potency (ECU) | Potency (FAB9) | Potency (JCK) | Potency (N140) | Potency (P94_40) | Potency (PC15) | Potency (PC26) | Potency (PC49) | Potency (SC27B) | Potency (TAB113)
active: Potency (Dd2) 1.78 µM
